Only a selection was taken, and hits are over-represented in it overall.
TbREL1 primary: TbREL1 inhibition, primary screen | TbREL1 RNA ligation, FRET fluorescence | P86926 | inhibition, % at 9.66 µM | hit rate 0.49% among 89,000;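 active = inhibition above the mean inhibition across all screened compounds plus 3 SD, cut at about 11% in these data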
Target sequence (P86926 whole entry, looked up): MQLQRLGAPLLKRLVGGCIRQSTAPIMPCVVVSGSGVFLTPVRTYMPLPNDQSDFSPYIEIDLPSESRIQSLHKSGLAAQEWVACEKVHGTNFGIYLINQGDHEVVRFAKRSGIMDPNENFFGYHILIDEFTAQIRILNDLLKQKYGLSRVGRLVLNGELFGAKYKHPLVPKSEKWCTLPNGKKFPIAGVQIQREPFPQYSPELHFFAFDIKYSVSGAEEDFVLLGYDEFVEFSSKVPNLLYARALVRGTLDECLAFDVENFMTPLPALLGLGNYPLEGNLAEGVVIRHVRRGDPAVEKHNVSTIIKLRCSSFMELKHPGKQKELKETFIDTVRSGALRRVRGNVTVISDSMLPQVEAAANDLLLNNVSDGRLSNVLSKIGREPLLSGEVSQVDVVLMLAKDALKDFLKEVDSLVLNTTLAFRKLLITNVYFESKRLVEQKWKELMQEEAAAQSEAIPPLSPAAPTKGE
TbREL1 conf: TbREL1 inhibition, confirmation; TbREL1 RNA ligation, FRET fluorescence; AID 1117282; shares compounds with TbREL1 primary; hit rate 37% among 390; inhibition, % at 9.66 µM;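 active = mean inhibition across replicates above a set limit taken from the earlier primary screen, cut at about 11% in these data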
A number is an active result; – = inactive.

SMILES	TbREL1 primary	others
COc1ccc(NC(=O)NCCCN2CCN(c3ccc(F)cc3)CC2)cc1OC	–
CCOc1ccc(-n2c(SCc3nc4ccccc4[nH]3)nnc2-c2cccc(Cl)c2)cc1	–
O=C(O)CCc1ccc(-c2ccc(F)cc2)n1CCC(=O)O	34	TbREL1 conf=–
O=C(OCc1ccc(CSc2nnc(-c3cccc4ccccc34)o2)cc1)c1ccc(F)cc1	–
CN(C)/C=C1/C(=O)N(c2ccc([N+](=O)[O-])cc2)N=C1c1ccccc1	–
COC(=O)[C@]12C[C@H](CC(=O)N3CCN(C(=O)c4ccco4)CC3)C(=O)N(CCc3ccc(OC)c(OC)c3)C1=C[C@H](C(C)C)O[C@@H]2C1CC1	–
CC1CN(S(=O)(=O)c2ccc(C(=O)Nc3ccc(S(=O)(=O)N4CCOCC4)cc3)cc2)CC(C)O1 (centres undefined)	–
C[C@@H]1CCN(C2CC2)S(=O)(=O)c2c(cccc2N2CCC[C@@H]2CO)O1	–
O=C(CN1CCN(Cc2ccccc2)CC1)Nc1ccc(-n2cnnn2)cc1	–
CC1=NN(c2ccccc2)C(=O)/C1=C\c1cc(C)n(C)c1C	–
c1ccc2sc(-c3csc4c3CCNC4)nc2c1	–
N#Cc1ccccc1NC(=S)Nc1ccc(F)cc1	–
CC(C)n1nnnc1C1(C)CCSCC(=O)N1Cc1cccc(C(F)(F)F)c1 (centres undefined)	–
COC(=O)C1=C(C)N(Cc2ccccc2)C(=NCCCCO)N[C@H]1c1cccc(C(F)(F)F)c1	–
COc1ccc2[nH]c3c(c2c1)CCN[C@]31C(=O)N(Cc2cn(Cc3ccccc3)nn2)c2ccccc21	–
O=c1c2cc3ccccc3nc2ncn1CCc1ccc(Cl)cc1	–
Nc1cccc(S(=O)(=O)c2cccc(N)c2)c1	–
COc1cc2c(cc1OC)C(c1ccc(Cl)cc1)=NCC2	–
O=c1c2c(-c3ccco3)csc2nc(SCc2cn3cccnc3n2)n1-c1ccccc1	23	TbREL1 conf=–
CC#CC(=O)N[C@H]1CC[C@@]23CCCN2C(=O)CCC[C@H]3[C@H]1C	–
COC(=O)[C@]12C[C@H](CC(=O)N3CCOCC3)C(=O)N(Cc3ccc4c(c3)OCO4)C1=C[C@H](C(C)C)O[C@@H]2C1CC1	–
O=C(O)c1ccc2c(c1)C1C=CCC1C(c1ccncc1)N2 (centres undefined)	–
N#CCSc1nc2ccccc2o1	–
O=S(=O)(N[C@@H]1CCCC[C@@H]1N1CCOCC1)c1ccc(Cl)cc1	–
CC(=O)C1=C(C)N(Cc2ccc(F)cc2)C(=S)NC1c1ccc(Br)cc1 (centres undefined)	–
SMILES	TbREL1 primary	others
COc1cccc(C(=O)N2CCn3c2nc2ccccc23)c1	12	TbREL1 conf=–
C=CCNC(=O)N1CCC(c2nc3ccc(Cl)cc3[nH]2)CC1	–
NC(N)=N/N=C/c1ccc(OCc2ccccc2)c(OCc2ccccc2)c1	12	TbREL1 conf=–
COc1ccc(-n2c(COc3ccccc3)nnc2SCC(=O)Nc2ccc(OCc3ccccc3)cc2)cc1	–
Nc1ncc(CCN2CCOCC2)c(-c2ccc(F)cc2)n1	15	TbREL1 conf=–
O=C(CSc1nnc(-c2ccc(Cl)cc2)n1C1CCCCC1)NN=Cc1c(O)ccc2ccccc12	–
Cc1nc(S/C(=C\c2ccc(OCc3ccccc3Cl)cc2)C(=O)O)n[nH]1	–
O=C(NCCc1c[nH]c2ccccc12)OCc1cn(-c2ccc(F)cc2)nn1	–
COC(=O)C1=C(C)N(Cc2ccccc2)C(=NCc2ccco2)N[C@H]1c1cccc(F)c1	–
CCCC1CCC2(CCCN2CCOC(=O)Nc2ccc(Br)cc2)CC1 (centres undefined)	–
COC(=O)C1=C(C)N(Cc2ccccc2C(F)(F)F)C(=NCC2CC2)NC1c1ccc(F)cc1 (centres undefined)	12	TbREL1 conf=11
CCNC(=O)CCc1nc(-c2ccc(C(C)C)cc2)no1	–
CCCN1CCCCC(NC(=O)c2ccc(F)c(F)c2)C1=O (centres undefined)	–
O=C(CCN1C(=O)/C(=C\c2ccccc2)SC1=S)Nc1ccc(C(=O)O)cc1	–
Cc1ccc(-n2c(-c3ccccc3)n[nH]c2=S)cc1	–
CC1CCC2(CCC(=O)N2C[C@@H](O)c2ccccc2)CC1 (some centres undefined)	–
COC(=O)C12CCCN1C1C(=O)N(Cc3ccc(C(N)=O)cc3)CC1C2 (centres undefined)	–
Cc1ccccc1CN1CCCCC(NC(=O)c2ccc(N(C)C)cc2)C1=O (centres undefined)	–
N#CC1=C(N)n2c(s/c(=C\c3ccco3)c2=O)=C(C#N)C1c1ccco1 (centres undefined)	27	TbREL1 conf=–
COC(=O)C1=C(C)N(C)C(=NCc2ccc(C(F)(F)F)cc2)NC1c1ccc(C(F)(F)F)cc1 (centres undefined)	–
CC(C)c1cc(C(=O)NCc2ccco2)no1	–
O=[N+]([O-])c1cccc(C2=Nn3c(nnc3-c3ccccc3)SC2)c1	–
CCCNC(=O)C/C(C)=N/NC(=O)C(=O)Nc1ccccn1	–
CC(C)(C)c1ccc(S(=O)(=O)N2CCCC2C(=O)N2CCN(c3ccccc3)CC2)cc1 (centres undefined)	–
COC(=O)C1=C(C)N(Cc2cccc(C(F)(F)F)c2)C(=NCc2cc(OC)c(OC)c(OC)c2)NC1c1ccccc1C(F)(F)F (centres undefined)	14	TbREL1 conf=19
SMILES	TbREL1 primary	others
COC(=O)C1=C(C)N(Cc2ccc(C(F)(F)F)cc2)C(=NCc2ccccc2C(F)(F)F)NC1c1ccc(F)cc1 (centres undefined)	14	TbREL1 conf=14
COCC(=O)N(c1ccc(C(C)(C)C)cc1)C(C(=O)NC(C)(C)C)c1cccnc1 (centres undefined)	–
Cc1cc(C)c2sc(N(CCN(C)C)C(=O)c3c(F)cccc3F)nc2c1	–
O=C(Nc1nnc(-c2ccc(Cl)cc2)o1)NC1CCCCC1	–
C#CCOCCOCCOCCNc1nc(N2CCN(C(=O)[C@H](CCCCN)n3cc([C@@H](N)C(C)CC)nn3)CC2)nc(N2CCN(C(=O)[C@H](CCCCN)n3cc([C@@H](N)C(C)CC)nn3)CC2)n1 (some centres undefined)	16	TbREL1 conf=17
COC(=O)C1=C(C)N(Cc2ccccc2)C(=O)N[C@H]1c1ccccc1	–
CC(=O)Nc1ccc(NC(=O)c2cccc3ccccc23)cc1	–
CCOC(=O)C1(Cc2ccccc2)CCN(Cc2ccc(C(F)(F)F)cc2)CC1	–
COC(=O)c1ccc[n+](CC(=O)c2ccc(Br)cc2)c1	11.3	TbREL1 conf=–
CCCN1C(=O)c2n[nH]c(C(C)C)c2C1c1cccc(C(F)(F)F)c1 (centres undefined)	–
COCCOC(=O)C1=C(C)N(Cc2ccccc2)C(=O)NC1c1cccc(OC)c1OC (centres undefined)	–
Cc1ccc(CN2CCCCC(NC(=O)Nc3ccccc3)C2=O)cc1 (centres undefined)	–
CC(C)c1cc(C(=O)NCCc2ccccc2)no1	11.4	TbREL1 conf=–
COc1cc([N+](=O)[O-])cc2cc(C(=O)N3CCN=C3c3ccccc3)c(=O)oc12	11	TbREL1 conf=–
O=C(COC(=O)c1ccc(Sc2ncn[nH]2)c([N+](=O)[O-])c1)Nc1ccc(Cl)c(Cl)c1	–
c1ccc(-c2ccc(C3=Nn4c(nnc4-c4ccccc4)SC3)cc2)cc1	–
Cc1occc1-c1nnc(SCC(=O)N2CCN(c3ncccn3)CC2)n1-c1ccccc1	–
O=C(NCCCO)c1ccc2nc(-c3ccco3)c(-c3ccco3)nc2c1	11	TbREL1 conf=19
CNC(=O)C[C@@H]1CC[C@@H]2[C@H](COc3ccc(NC(=O)c4cccc(F)c4)cc3C(=O)N2C)O1	–
O=C(Nc1cccc(Cl)c1)OCCN1CCCC12CCC(c1ccccc1)CC2 (centres undefined)	–
COc1ccc(-c2nn3c(COc4ccccc4)nnc3s2)cc1OC	–
Cn1c(N)c(C(=O)CSc2nnc(-c3c[nH]c4ccccc34)n2C2CC2)c(=O)[nH]c1=O	14.9	TbREL1 conf=–
COC(=O)[C@]12C[C@H](CC(=O)NCC34CC5CC(CC(C5)C3)C4)C(=O)N(Cc3ccc(Cl)cc3Cl)C1=C[C@H](C(C)C)O[C@@H]2C1CC1	–

Screening results as filed in PubChem.
